# Measured values as given in PubChem BioAssay (NCI).
# The panel holds about 83,000 compounds, 20% with a hit somewhere; the sample as a whole holds those more often.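 In brief: 96-well plates, 48 h treatment, single concentration, percent growth endpoint.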 Active and inactive are the calls of the source. How the source made its calls: active means growth percent below 10; inactive means the rest.
# Test system: MDA-MB-468 breast
# Experiment: NCI-60 one-dose screen, 48 h (100 = growth as untreated, 0 = no growth, -100 = all killed)
# Conditions: 10 µM unless noted
row,Structure (SMILES),growth
1,O=C(CN(C(=O)Cn1c(=O)n2nnnc2c2ccccc21)c1ccccc1C(F)(F)F)Nc1ccc(C(F)(F)F)cc1,108% (inactive)
2,O=C(Nc1ccc(Cl)cc1)c1cc(-c2ccc(Cl)cc2)c2sc(=O)[nH]c2n1,-3.42% (active)
3,C[C@H]1OCC2(CCN(c3cnc(C(=O)Nc4cc(F)cc5cccnc45)cn3)CC2)[C@H]1N,-4.2% (active)
4,COc1ccc2c(c1)NC(=O)CN2c1nc(C)nc2ccccc12,9.26% (active)
5,Nc1c2c(c(O)c3c1=C(CO)C=N3)=NCCS2,-72% (active)
6,NC(N)=Nc1ccc(Nc2cccc(Oc3ccc(Cl)c(C(F)(F)F)c3)c2)cn1,8.19% (active)
7,CN(C)c1ccc2[nH]c3c(C(N)=O)cc(=O)c(=O)c=3oc2c1,59.2% (inactive)
8,FC1(F)CCN(Cc2c[nH]c3cc(Cl)ccc23)C[C@H]1CCc1ccccc1,9.33% (active)
9,CCCCNC(=O)Oc1ccc2c(=O)c3sc4c(=O)c5ccccc5c(=O)c4c3c(=O)c2c1,-48.3% (active)
10,COc1nc2ccccc2cc1-c1nc2c(cnn2-c2ccccc2)c(=O)[nH]1,35.9% (inactive)
11,C[N+](C)(C)C(=O)c1ccccc1,101% (inactive)
12,CC(C)OC(=O)[C@H](C)N[P@@](=O)(OC[C@@]1(C)O[C@@H](n2cc(F)c(N)nc2=O)C[C@@H]1O[P@](=O)(N[C@@H](C)C(=O)OC(C)C)Oc1ccccc1)Oc1ccccc1,97.9% (inactive)
13,CCC1CCc2nc3sc(C(=O)Nc4ccccc4C)c(N)c3cc2C1 (centres undefined),-0.179% (active)
14,CC(=O)N(C)C1CCc2c(sc(NC(=O)c3ccc(C(C)(C)C)cc3)c2C(N)=O)C1 (centres undefined),86.6% (inactive)
